This is a sample that favours compounds with a hit; in the whole collection about 1.2% have one here.
RGS7-Gao reg = human RGS7-Galphao interaction regulation. P09471. binding response (% of control), % at 10 µM. Multiplexed bead flow cytometry, RGS7-Galphao binding; actives lie on both sides. AID 1439. 0.35% of 220,000 active; in the data active means binding response below about 49% or above about 150%; inconclusive means no clear call, values can overlap the other calls; inactive means in between;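 further: fluorescent Galphao held in activated GDP-AlF4 state binding bead-coupled RGS7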
Target sequence (P09471 whole entry, looked up): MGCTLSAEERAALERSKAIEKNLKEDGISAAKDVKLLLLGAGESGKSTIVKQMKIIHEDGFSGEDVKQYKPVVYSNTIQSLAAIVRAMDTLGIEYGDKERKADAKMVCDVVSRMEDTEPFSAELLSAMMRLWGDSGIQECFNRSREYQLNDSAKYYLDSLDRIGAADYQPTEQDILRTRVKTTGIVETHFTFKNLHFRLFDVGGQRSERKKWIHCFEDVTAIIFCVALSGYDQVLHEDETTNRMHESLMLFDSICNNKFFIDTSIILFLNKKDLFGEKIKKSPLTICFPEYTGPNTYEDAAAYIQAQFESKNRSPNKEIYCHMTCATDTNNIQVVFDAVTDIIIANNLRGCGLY
Avidin fluor = avidin bead compound fluorescence profile | Avidin beads, compound fluorescence 488/530 nm, flow cytometry; active compounds read high | fluorescence (KMESF) at 10 µM | 0.38% of 220,000 active | AID 1775; in the data active means fluorescence above about 47
RGS8-Gao reg = modulates binding of RGS8 to human Galphao; P09471; response (percent of control binding), % at 10 µM; multiplexed bead flow cytometry; actives lie on both sides; AID 1423; 0.34% of 220,000 active; in the data active means response below about 60% or above about 140%; inactive means in between;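 further: Galphao activated as the GDP aluminium fluoride complex binding bead-coupled RGS8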
GSH bead fluor = GSH bead compound fluorescence profile; GSH beads flow cytometry, compound fluorescence 488/530 nm; active compounds read high; fluorescence (KMESF) at 10 µM; 0.25% of 190,000 active; AID 1776; in the data active means fluorescence above about 89;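 further: glutathione beads carrying GST-tagged Bcl family fusion proteins plus one bare bead set; values are compound well signal with DMSO vehicle wells as background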
RGS4-Gao reg = human RGS4-Galphao interaction regulation; P09471; Multiplexed bead flow cytometry, RGS4-Galphao binding; actives lie on both sides; binding response (% of control), % at 10 µM; 0.33% of 220,000 active; in the data active means binding response below about 49% or above about 150%; inactive means in between;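 further: fluorescent Galphao activated with aluminum fluoride binding bead-coupled RGS4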
RGS16-Gao HTS = regulators of human RGS16-Galphao interaction. 0.38% of 220,000 active. binding response (% of control), % at 10 µM. O15492+P09471. AID 1441. bead-based flow cytometry RGS16-Galphao binding, fluorescence; actives lie on both sides;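 further: Galphao activated by GDP with aluminum fluoride before binding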
Target sequence (O15492 whole entry, looked up): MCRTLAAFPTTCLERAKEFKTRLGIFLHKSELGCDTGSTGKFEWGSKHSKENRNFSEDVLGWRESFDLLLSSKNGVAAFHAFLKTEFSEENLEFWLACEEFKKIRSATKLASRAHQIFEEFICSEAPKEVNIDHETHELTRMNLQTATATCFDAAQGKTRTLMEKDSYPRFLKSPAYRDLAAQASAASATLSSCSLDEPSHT
Target sequence (P09471 whole entry, looked up): as the sequence (P09471 whole entry, looked up) above
RGS-Gao = RGS4-Galphao interaction regulator (human) | AID 1504 | multiplexed bead flow cytometry, RGS–Galpha-o binding | RGS4–Galpha-o binding response, % at 10 µM | shares compounds with RGS16-Gao HTS | 99% of 1,600 active;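 further: fluorescently labeled Galpha-o bound to GDP with aluminium fluoride binding biotinylated RGS beads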
Biotin-avidin = biotin-avidin bead binding disruption counter-screen; AID 1783; 1,700 tested, under 10 active; streptavidin beads, fluorescein-biotin binding, flow cytometry; inhibition, % at 10 µM; shares compounds with RGS16-Gao HTS;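 active means inhibition above 50%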;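 further: median green fluorescence of gated singlet beads compared with DMSO control wells; 0% = DMSO wells and 100% = complete loss of bead fluorescence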
RGS8-Gao single = RGS8-Galphao interaction regulation, single point confirmation | shares compounds with RGS16-Gao HTS | bead-based flow cytometry RGS8-Galphao binding, fluorescence; actives lie on both sides | binding response (% of control), % at 10 µM | 3% of 1,700 active | AID 1836; in the data active means binding response below about 72% or above about 130%; inactive means in between;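 further: Galphao activated as GDP AlF4 complex before binding bead RGS8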
RGS7-Gao confirm = confirmation of regulators of human RGS7-Galphao interaction; 7.8% of 1,700 active; bead-based flow cytometry RGS7-Galphao binding; actives lie on both sides; shares compounds with RGS16-Gao HTS; response (percent of control binding), % at 10 µM; AID 1837; in the data active means response below about 75% or above about 130%; inactive means in between;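 further: fluorescent Galphao activated with GDP and aluminum fluoride binding bead-coupled RGS7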
RGS16-Gao conf = confirmation of regulators of human RGS16-Galphao interaction; shares compounds with RGS16-Gao HTS; bead-based flow cytometry, RGS16-Galphao binding; actives lie on both sides; response (% of control binding), % at 10 µM; 4% of 1,700 active; AID 1838; in the data active means response below about 74% or above about 130%; inactive means in between;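 further: Galphao activated as the GDP aluminium fluoride complex binding bead-coupled RGS16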
RGS4-Gao single = RGS4-Galphao interaction regulation, single point confirmation | shares compounds with RGS16-Gao HTS | RGS4-Galphao binding, multiplexed bead flow cytometry; actives lie on both sides | binding response (% of control), % at 10 µM | 4% of 1,700 active | AID 1840; in the data active means binding response below about 74% or above about 130%; inactive means in between
RGS19-Gao single = confirmation of regulators of human RGS19-Galphao interaction; shares compounds with RGS16-Gao HTS; bead-based flow cytometry RGS19-Galphao binding; actives lie on both sides; response (percent of control binding), % at 10 µM; 5% of 1,700 active; AID 1841; in the data active means response below about 50% or above about 160%; inactive means in between;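 further: 100% = no compound control and 0% = blank background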
Numbers without * were called inactive; [ ] = dose if it differs, or a comment. Unless noted, how the calls were made is not given here.

How did Cc1ccc(NC(=S)N2CCOCC2)c(C)c1 do in these assays?
RGS7-Gao reg: 109.6; Avidin fluor: 44; RGS8-Gao reg: 103.1; GSH bead fluor: 17; RGS4-Gao reg: 104.9; RGS16-Gao HTS: 106.6

Results for N/C(=N\OC(=O)c1ccc2c(c1)OCO2)c1ccncc1 ?
RGS7-Gao reg: inconclusive; Avidin fluor: 7; RGS8-Gao reg: 95.2; RGS4-Gao reg: 98.2; RGS16-Gao HTS: 100.2

What do the screens show for `c1ccc(CCn2nnnc2C(c2cccnc2)N2CCN(c3ccccc3)CC2)cc1` (configuration not stated)?
RGS7-Gao reg: 84.9; Avidin fluor: 10; RGS8-Gao reg: 88.1; GSH bead fluor: 7; RGS4-Gao reg: 77.4; RGS16-Gao HTS: 80.1

What do the screens show for `Cc1c(Br)c(=O)oc2c(Br)c(O)c(O)cc12`?
RGS7-Gao reg: 53.2; Avidin fluor: 1; RGS8-Gao reg: 41.7*; GSH bead fluor: 6; RGS4-Gao reg: 51.6; RGS16-Gao HTS: 16.4*; RGS-Gao: 51.6*; Biotin-avidin: -0.6; RGS8-Gao single: 92.7; RGS7-Gao confirm: 92.5; RGS16-Gao conf: 91.8; RGS4-Gao single: 90.5; RGS19-Gao single: 87.3

Results for O=C(CSc1nnc2scc(-c3ccccc3)n12)Nc1nsc(-c2ccccc2)n1 ?
RGS7-Gao reg: 107.6; Avidin fluor: 47; RGS8-Gao reg: 107.6; GSH bead fluor: 17; RGS4-Gao reg: 98.9; RGS16-Gao HTS: 115.6

What do the screens show for `CC(C)=NOc1nc(N(C)C)nc(N(C)C)n1`?
RGS7-Gao reg: 108.2; Avidin fluor: 11; RGS8-Gao reg: 130.2; GSH bead fluor: 10; RGS4-Gao reg: 107.7; RGS16-Gao HTS: 207.6*[activator]; RGS-Gao: 107.7*; Biotin-avidin: -1.5; RGS8-Gao single: 108.5; RGS7-Gao confirm: 102.3; RGS16-Gao conf: 111.2; RGS4-Gao single: 104.2; RGS19-Gao single: 100.8

Results for CCC(=O)Nc1cc(ON=C(C)C)cc([N+](=O)[O-])c1 ?
RGS7-Gao reg: -14.7*; Avidin fluor: -2; RGS8-Gao reg: 34.2*; GSH bead fluor: 14; RGS4-Gao reg: -39.5*; RGS16-Gao HTS: 39.3; Biotin-avidin: -1.6; RGS8-Gao single: 99.4; RGS7-Gao confirm: 99.4; RGS16-Gao conf: 101.3; RGS4-Gao single: 97.7; RGS19-Gao single: 102.3

Results for CCOC(=O)NNC(=S)Nc1c(C)n(C)n(-c2ccccc2)c1=O ?
RGS7-Gao reg: inconclusive; Avidin fluor: 6; RGS8-Gao reg: 101.3; RGS4-Gao reg: 98.4; RGS16-Gao HTS: 99.9

What do the screens show for `Cc1ccc(C(=O)N2CCCC(c3ccc(Cl)cc3)=N2)cc1`?
RGS7-Gao reg: 102.0; Avidin fluor: 11; RGS8-Gao reg: 103.4; GSH bead fluor: 12; RGS4-Gao reg: 104.5; RGS16-Gao HTS: 105.4

Results for Cc1noc2ncnc(Oc3ccc(Cl)cc3Cl)c12 ?
RGS7-Gao reg: 107.9; Avidin fluor: 6; RGS8-Gao reg: 101.4; GSH bead fluor: 11; RGS4-Gao reg: 103.7; RGS16-Gao HTS: 103.7

What do the screens show for `O=C(Nc1cc(-c2ccccc2)[nH]n1)c1ccc(Cl)cc1`?
RGS7-Gao reg: inconclusive; Avidin fluor: 9; RGS8-Gao reg: 101.7; RGS4-Gao reg: 99.8; RGS16-Gao HTS: 100.2

Results for CN1CCN(C(=O)c2cn(-c3ccccc3)nc2-c2cccnc2)CC1 ?
RGS7-Gao reg: 144.2; GSH bead fluor: 30; RGS4-Gao reg: 151.6*[activator]; RGS16-Gao HTS: 150.9; Biotin-avidin: -1.0; RGS8-Gao single: 100.6; RGS7-Gao confirm: 99.9; RGS16-Gao conf: 99.4; RGS4-Gao single: 100.6; RGS19-Gao single: 89.2

What do the screens show for `CCCS(=O)(=O)N1CCN(C(=O)c2cccnc2)CC1`?
RGS7-Gao reg: 47.7*; Avidin fluor: 6; RGS8-Gao reg: 68.0; GSH bead fluor: 14; RGS4-Gao reg: 56.5; RGS16-Gao HTS: 72.9; RGS-Gao: 56.5*

How did COc1cc(C(=O)OC(C)CN2CCCC2)cc(OC)c1OC (configuration not stated) do in these assays?
RGS7-Gao reg: 43.8*; Avidin fluor: 6; RGS8-Gao reg: 48.6*; GSH bead fluor: 25; RGS4-Gao reg: 46.6*; RGS16-Gao HTS: 42.4; Biotin-avidin: 0.2; RGS8-Gao single: 105.0; RGS7-Gao confirm: 105.2; RGS16-Gao conf: 110.7; RGS4-Gao single: 107.1; RGS19-Gao single: 118.1

Results for CC(Cc1cccnc1)NC(=O)c1ccccc1OC1CCN(S(C)(=O)=O)CC1 (configuration not stated) ?
RGS7-Gao reg: 109.4; Avidin fluor: 11; RGS8-Gao reg: 109.3; GSH bead fluor: 18; RGS4-Gao reg: 102.1; RGS16-Gao HTS: 113.3

Source: PubChem
